Here are results for 34 compounds from PubChem BioAssay (EPA / NIEHS).

Inconclusive results are not listed. The source made the active and inactive calls. The calls were made as follows: active = hit-call score of the fitted dose curve at least 0.9, where 1 is the maximum; inconclusive = response in the unintended direction; inactive = score below 0.9.

Chain of Broad substrate specificity ATP-binding cassette transporter ABCG2 (Homo sapiens) (Q9UNQ0 whole entry, looked up): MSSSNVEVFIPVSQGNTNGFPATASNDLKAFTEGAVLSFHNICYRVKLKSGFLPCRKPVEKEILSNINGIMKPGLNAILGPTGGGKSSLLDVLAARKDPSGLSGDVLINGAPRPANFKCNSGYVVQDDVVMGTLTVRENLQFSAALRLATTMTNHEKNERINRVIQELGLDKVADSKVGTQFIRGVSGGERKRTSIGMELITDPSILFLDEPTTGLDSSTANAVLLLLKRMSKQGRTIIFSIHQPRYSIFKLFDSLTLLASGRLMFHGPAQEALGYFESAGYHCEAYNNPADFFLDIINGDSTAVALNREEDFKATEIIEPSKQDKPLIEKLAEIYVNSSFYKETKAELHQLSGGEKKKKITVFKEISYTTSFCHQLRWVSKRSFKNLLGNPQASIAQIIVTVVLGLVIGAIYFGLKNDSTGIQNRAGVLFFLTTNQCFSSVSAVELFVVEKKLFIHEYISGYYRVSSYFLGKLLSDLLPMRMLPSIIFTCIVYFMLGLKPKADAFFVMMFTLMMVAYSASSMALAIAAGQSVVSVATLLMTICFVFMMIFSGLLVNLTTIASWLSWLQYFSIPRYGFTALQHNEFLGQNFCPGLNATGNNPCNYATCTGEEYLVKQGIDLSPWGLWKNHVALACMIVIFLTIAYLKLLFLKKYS

Read-out in the experiment: Broad substrate specificity ATP-binding cassette transporter ABCG2 (Homo sapiens) (UniProt Q9UNQ0)
The experiment in a line: CLD_ABCG2_6hr: CellzDirect (CLD) Gene Expression Assay for ABC Transporter (ABCG2) at 6 hours (AID 2283660). How it is done: CLD_6hr is a cell-based, multiplexed-readout assay that uses hepatocyte, a human liver primary cell, with measurements taken at 6 hours after chemical dosing in a 96-well plate.CLD_ABCG2_6hr is one of 16 assay component(s) measured or calculated from the CLD_6hr assay. It is designed to make measurements of mRNA induction, a form of inducible reporter, as detected with chemiluminescence signals by Quantitative Nuclease Protection Assay (qNPA) technology.Data from the assay component CLD_ABCG2_6hr was analyzed at the endpoint, CLD_ABCG2_6hr, in the positive analysis fitting direction relative to DMSO as the negative control and baseline of activity. Using a type of inducible reporter, gain-of-signal activity can be used to understand changes in the reporter gene as they relate to the gene ABCG2. Furthermore, this assay endpoint can be referred to as a primary readout. To generalize the intended target to other relatable targets, this assay endpoint is annotated to the transporter intended target family, where subfamily is ABC transporter.
Human hepatocyte cultures were treated daily for two consecutive days with fresh dosing solutions containing appropriate concentrations of the 320 ToxCast chemicals (chemical identities were blinded to CellzDirect and other ToxCast collaborators), vehicle control (0.2% DMSO), and positive control inducers as summarized in Table 1. Due to the large number of treatment groups and chemicals examined, the ToxCast chemicals were divided into two groups (spanning two independent cultures of hepatocytes from separate donor preparations (Hu778: ToxCast plates 1 and 2; Hu776: ToxCast plates 3 and 4). Each preparation of human hepatocyte cultures was treated with respective vehicle control, medium only control, set of six positive controls/reference chemicals for the five hepatic receptor pathways, and a subset of eight of the ToxCast chemicals (indoxacarb, pyrithiobac-sodium, norflurazon, cyhalofop-butyl, methomyl, thiram, acetochlor, and propiconazole). These replicate data, coupled with internal replicates designed within the blinded ToxCast chemical library, provided additional data to evaluate interindividual differences between hepatocyte preparations and their potential impact on chemical profiles.Cell morphology and integrity were evaluated using phase-contrast microscopy as an indicator of hepatocyte cell health (Tyson & Green, 1987). Cultures for each treatment group (i.e., media, vehicle [0.2% DMSO], positive control inducers [multiple concentrations], and the ToxCast chemicals [multiple concentrations]) were observed and cell morphology was assessed relative to vehicle control cultures at each harvest time point (0, 6, 24, or 48 h). […] Images were evaluated at the conclusion of the study to assess changes in cell integrity and account for the effects of chemical exposure on uncharacteristic changes in concentration-dependent gene expression profiles. The results from these determinations of apparent cytotoxicity were annotated (yes/no) alongside the corresponding qNPA data for reference.At the conclusion of each treatment period, hepatocyte cultures (96-well) were washed with 1 volume of HBSS, lysed by addition of 25 ul ArrayPlate lysis buffer (HTG, Tucson, AZ), and 70 ul/well of Denaturation Oil, denatured by incubation at 95C for 10 min, and frozen at approximately -70C until analysis by nuclease protection assay (qNPA) (Roberts et al., 2007). For qNPA analysis, cell lysates were thawed at 50C for approximately 30 min, qNPA probes were added, and samples were incubated at 95C for 10 min to begin the detection process by denaturing the target RNA, dissociating the duplexes and secondary structure hybridization. At the conclusion of the hybridization period, S1 nuclease reagent was added to each sample to digest all nonprotected nucleotides at 50C for 60-90 min. […]
On to `CCC(C)OC(=O)N1CCCCC1CCO` (centres undefined), for which the result was inactive.

For the compound `c1ccc(Nc2ccccc2)cc1`, the compound was called inactive.

With `COC(=O)c1ccccc1C(=O)O`, the compound was called inactive.

`CCCCC(CC)COC(=O)c1ccccc1C(=O)O` (centres undefined): the result was inactive.

Consider `C#CCOC(=O)[C@@H](C)Oc1ccc(Oc2ncc(Cl)cc2F)cc1`, for which the result was inactive.

As for `Cc1nn(C)c(Oc2ccccc2)c1C=NOCc1ccc(C(=O)OC(C)(C)C)cc1`, the call was inactive.

In the case of `S=C(S)NCCNC(=S)S.[Mn+2].[S-]C([S-])=NCCN=C([S-])[S-].[Zn+2]`, the outcome was inactive.

With `N#CSCSc1nc2ccccc2s1`, the compound was called inactive.

With `C=CCOC(Cn1ccnc1)c1ccc(Cl)cc1Cl` (centres undefined), the call was inactive.

For `O=C(Nc1ccc([N+](=O)[O-])cc1Cl)c1cc(Cl)ccc1O`, the compound was called inactive.

Take `CCCCCCC(C)OC(=O)COc1nc(F)c(Cl)c(N)c1Cl` (centres undefined): the compound was classed as inactive.

Take `CC1(C)C(C=C(Cl)Cl)C1C(=O)OCc1cccc(Oc2ccccc2)c1` (centres undefined): the result was inactive.

In the case of `COC(=O)c1cccc(C)c1S(=O)(=O)NC(=O)Nc1nc(OCC(F)(F)F)nc(N(C)C)n1`, the result was inactive.

`CCCOC(=O)NCCCN(C)C`: the call was inactive.

For `CCOC(=O)C(C)Oc1ccc(Oc2cnc3cc(Cl)ccc3n2)cc1` (centres undefined), the compound was classed as inactive.

As to `COCCO`, the compound was classed as inactive.

Consider `CCNc1nc(N)nc(Cl)n1`, for which the outcome was inactive.

With `CCN(CC)C(=O)c1cccc(C)c1`, the call was inactive.

Regarding `CCCCOC(=O)[C@@H](C)Oc1ccc(Oc2ccc(C(F)(F)F)cn2)cc1`, the compound was classed as inactive.

In the case of `CCCOC(=O)c1ccc(C(=O)OCCC)nc1`, the compound was classed as inactive.

In the case of `OB(O)O`, the compound was classed as inactive.

`COC(=O)c1c(Cl)nn(C)c1S(=O)(=O)NC(=O)Nc1nc(OC)cc(OC)n1`: the compound was called inactive.

For `COC(=O)CSc1cc(N=c2sc(=O)n3n2CCCC3)c(F)cc1Cl`, the outcome was inactive.

With `CC(C)(C)[C@@H](O)[C@@H](Cc1ccc(Cl)cc1)n1cncn1`, the call was inactive.

`CCCCCOC(=O)COc1cc(N2C(=O)C3=C(CCCC3)C2=O)c(F)cc1Cl`: the compound was called inactive.

Consider `CCCN(CCC)C(=O)SCC`, for which the outcome was inactive.

For `CCCCOCCOCCOCc1cc2c(cc1CCC)OCO2`, the compound was called inactive.

As to `CCCCC(CC)CN1C(=O)C2C3C=CC(C3)C2C1=O` (centres undefined), the compound was called inactive.

With `CCC(O)=C1C(=O)CC(C(=O)O)CC1=O` (centres undefined), the outcome was inactive.

On to `CC(C)(c1ccc(O)cc1)c1ccc(O)cc1`, for which the call was inactive.

Regarding `CCOC(=O)[C@H](C)Oc1ccc(Oc2nc3ccc(Cl)cc3o2)cc1`, the call was inactive.

As to `COC(=O)c1ccc(I)cc1S(=O)(=O)NC(=O)Nc1nc(C)nc(OC)n1`, the call was inactive.

In the case of `O=C(O)C1(C(=O)Nc2ccc(Cl)cc2Cl)CC1`, the compound was called inactive.

Take `CCSC(=O)N(CC(C)C)CC(C)C`: the outcome was inactive.
